Laboratory results reported in PubChem BioAssay.
Active and inactive are the calls of the source. Unless noted, how the calls were made is not given here.

Assays:
[1] = kinase inhibitors against Plasmodium liver-stage infection, cell-based, known kinase inhibitor set, luminescence, hepatoma host viability (AID 624392); details: Plasmodium liver stage in hepatoma cells, luciferase luminescence, concentration not given here; liver cell % of control: measured here: host liver cell viability; parasite % of control: stronger effect = lower value;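 further: infected cells incubated roughly two days before readout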
[2] = modulators of glucocorticoid suppression of NF-kB, cell-based, luciferase, IL-1B stimulus, dexamethasone (AID 624486); details: NF-kB luciferase reporter, IL-1B + dexamethasone, luminescence; percent of negative control (+Dex): actives lie on both sides, concentration not given here; z-score: measured here: IL-1B alone, no Dex;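 on percent of negative control (+Dex): 100% = mean signal of vehicle control wells on the plate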
[3] = kinase inhibitors altering Pseudomonas killing of worms, whole organism (AID 651566);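 further: tested at 14 µM; sign flipped so higher z means a lower ratio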; details: C. elegans killed by P. aeruginosa, survival ratio
[4] = activators of macrophage pro-inflammatory response, cell-based, murine, luminescence (AID 652131); details: murine macrophage pro-inflammatory reporter, stronger effect = higher value
[5] = biological target: Cellular tumor antigen p53 (Homo sapiens) (UniProt P04637); assay: kinase inhibitors altering GFP-p53 stability in HPV16-positive cells, imaging, known kinase inhibitor set, EGFP/DsRed ratio (AID 1053116); details: stronger effect = higher value; EGFP object count: measured here: GFP-p53 positive objects count;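 further: cells exposed to compounds for 24 h at 37 °C before reading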
Sequence of Cellular tumor antigen p53 (Homo sapiens) (P04637 whole entry, looked up): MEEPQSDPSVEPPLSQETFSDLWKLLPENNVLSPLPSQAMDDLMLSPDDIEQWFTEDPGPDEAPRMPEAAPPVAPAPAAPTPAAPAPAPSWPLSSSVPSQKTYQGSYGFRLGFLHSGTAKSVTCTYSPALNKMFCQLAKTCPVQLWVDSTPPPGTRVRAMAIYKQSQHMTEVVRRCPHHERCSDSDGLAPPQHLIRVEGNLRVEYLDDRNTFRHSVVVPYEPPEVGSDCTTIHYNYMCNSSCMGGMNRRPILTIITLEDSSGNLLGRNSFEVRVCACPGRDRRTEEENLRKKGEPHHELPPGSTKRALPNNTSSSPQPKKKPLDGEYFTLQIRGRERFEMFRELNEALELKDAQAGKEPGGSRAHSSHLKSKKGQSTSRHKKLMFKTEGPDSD

[6] = IRF3 reporter activation in THP-1 macrophages, cell-based, PMA-stimulated THP-1, luminescence (AID 1053176); details: PMA-differentiated THP-1, IRF3 reporter luminescence; stronger effect = higher value
[7] = survival rescue of mitochondrial mutant cells in low glucose, primary screen, MELAS cybrids, Rieske KO mouse fibroblasts, CellTiter-Glo (AID 1508586;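 active means mean z-score across replicates of 1.96 or higher in either the MELAS or the Rieske mutant cell line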;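 further: z relative to plate mean and SD of compound and empty wells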)
[8] = MELAS cybrid survival, CellTiter-Glo 48 h, stronger effect = higher value
[9] = Rieske KO mouse fibroblast survival, CellTiter-Glo 72 h

SMILES | liver cell % of control [1] [%] | parasite % of control [1] | percent of negative control (+Dex) [2] | z-score [2] | z-score [3] | z-score [4] | EGFP object count [5] | EGFP/DsRed ratio [5] | fraction signal [6] | z-score [7, 8] | z-score [7, 9]
COc1cccc(-n2ncc3c(N/N=C/c4cccc(F)c4)ncnc32)c1 | 106 | 81% (inactive) | 93.5% (inactive) | 0.615 | -0.05 (inactive) | -0.183 (inactive) | 5 | 0.0775 (inactive) | 0.0035 (inactive) | 1.45 (inactive) | -0.242
Oc1[nH]c2ccccc2c1C=Nc1ccc(-n2cncn2)cc1 | 80.6 | 240% (inactive) | 142% (active) | 4.13 | -0.065 (inactive) | 3.17 (inactive) | 8.5 | 0.377 (inactive) | -0.0045 (inactive) | 0.931 (inactive) | -0.448
CNC(=O)c1cccc(C#Cc2cncnc2Nc2ccc(OCc3cccc(F)c3)c(Cl)c2)c1 | 105 | 143% (inactive) | 78% (inactive) | -0.47 | 0.59 (inactive) | -0.769 (inactive) | 1 | 0.0111 (inactive) | 0.003 (inactive) | -1.16 (inactive) | -0.232
CC(C)=Cc1cccc2[nH]c(O)c(N=Nc3ccc(S(N)(=O)=O)cc3)c12 | 77.9 | 247% (inactive) | 109% (inactive) | 1.89 | -0.155 (inactive) | 0.183 (inactive) | 21.5 | 0.593 (inactive) | 0 (inactive) | 0.633 (inactive) | 0.0676
CC1=C(C(=O)Nc2cc(Cl)c3[nH]ncc3c2)C(c2ccc(C(F)(F)F)cc2)CC(=O)N1 (centres undefined) | 106 | 193% (inactive) | 73% (inactive) | -1.52 | -0.22 (inactive) | -0.455 (inactive) | 2 | 0.126 (inactive) | -0.01 (inactive) | -0.0142 (inactive) | -0.416
COC(=O)c1ccc2c(c1)/C(=C\c1cc(Br)c(O)c(Br)c1)C(=O)N2 | 150 | 12.2% (active) | 110% (inactive) | 0.355 | -0.645 (inactive) | -0.838 (inactive) | 1 | 0.00779 (inactive) | -0.012 (inactive) | -0.186 (inactive) | -0.227
Cc1ccc2c(-c3ccnc(Nc4ccccc4)n3)c(-c3ccc(F)cc3)nn2n1 | 152 | 12.5% (active) | 81% (inactive) | -1.78 | 0.225 (inactive) | -0.658 (inactive) | 6 | 0.152 (inactive) | -0.0025 (inactive) | 0.41 (inactive) | -0.16
CCNC(=O)O[C@H]1CN[C@H](C#Cc2cc3ncnc(Nc4ccc(OCc5cccc(F)c5)c(Cl)c4)c3s2)C1 | 105 | 113% (inactive) | 82.5% (inactive) | -0.355 | 1.02 (inactive) | -0.875 (inactive) | 5.5 | 0.233 (inactive) | -0.003 (inactive) | 0.000408 (inactive) | -0.264
CS(=O)(=O)CCNCc1cc(-c2cc3c(Nc4ccc(OCc5cccc(F)c5)c(Cl)c4)ncnc3s2)cs1 | 91.2 | 132% (inactive) | 79.5% (inactive) | -0.645 | 0.375 (inactive) | 0.207 (inactive) | 4.5 | 0.11 (inactive) | -0.0035 (inactive) | -0.394 (inactive) | -0.666
COc1cc(/C=N/Nc2ncnc3c2cnn3C(C)C)ccc1O | 128 | 63.2% (inactive) | 92.5% (inactive) | 0.145 | -0.5 (inactive) | -0.511 (inactive) | 6.5 | 0.127 (inactive) | -0.006 (inactive) | -1.18 (inactive) | 1.02
CN(C)CCOc1ccc(-c2cc(-c3ccc4c(c3)CC/C4=N/O)c(-c3ccncc3)o2)cc1 | 77.4 | 441% (inactive) | 130% (inactive) | 0.59 | 0.205 (inactive) | -0.386 (inactive) | 48 | 1.74 (active) | 0.045 (inactive) | 0.463 (inactive) | -0.429
CN1CCC(n2cnc(-c3ccc(F)cc3)c2-c2ccnc(N)n2)CC1 | 83.2 | 168% (inactive) | 107% (inactive) | 2.09 | 0.34 (inactive) | 3.77 (inactive) | 1.5 | 0.024 (inactive) | -0.004 (inactive) | -0.312 (inactive) | -0.31
O=S1CCN(Cc2ccc(-c3ccc4ncnc(Nc5ccc(OCc6ccccc6)c(F)c5)c4c3)o2)CC1 | 81.6 | 112% (inactive) | 77.5% (inactive) | -1.04 | -0.505 (inactive) | 0.693 (inactive) | 2.5 | 0.0418 (inactive) | 0.012 (inactive) | -0.335 (inactive) | -0.276
Nc1nc(-c2ccccn2)c(-c2ccc3ncccc3n2)s1 | 94.7 | 101% (inactive) | 81.5% (inactive) | -0.74 | 0.265 (inactive) | 4.39 (inactive) | 4 | 0.114 (inactive) | -0.01 (inactive) | -0.0333 (inactive) | -0.22
